Test results from the supplement of paper PMC8728848.
About 410 targets per protein were measured; listed, in parts, are those with the strongest signals and a random draw of the rest.

What was measured:
Test in all cases: glycan array binding signal (z-score within array); higher = stronger binding
Conditions in all cases: glycan notation: IUPAC condensed, linker removed
[1] = target: Fuc(a1-2)Gal(b1-3)GalNAc(a1-3)[Fuc(a1-2)]Gal(b1-4)GlcNAc
Summary of the method: (§1)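 Arrays were curated from the Consortium for Functional Glycomics database, 3228 in total, and kept only where the protein sequence was available. Binding is expressed as a within-array Z-score. This score was averaged across arrays of the same protein sequence at different concentrations or buffers and across linkers, and negative values can be read as non-binding.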

[2] = target: Fuc(a1-2)Gal(b1-3)GalNAc(b1-3)Gal
Summary of the method: as §1

[3] = target: Fuc(a1-2)Gal(b1-3)GlcNAc(b1-3)Gal(b1-4)Glc
Summary of the method: as §1

[4] = target: Fuc(a1-2)Gal(b1-3)GlcNAc(b1-3)[Neu5Ac(a2-6)Gal(b1-4)GlcNAc(b1-6)]Gal(b1-4)Glc
Summary of the method: as §1

[5] = target: Fuc(a1-2)Gal(b1-4)[Fuc(a1-3)]GlcNAc(b1-2)Man(a1-3)[Fuc(a1-2)Gal(b1-4)[Fuc(a1-3)]GlcNAc(b1-2)Man(a1-6)]Man(b1-4)GlcNAc(b1-4)GlcNAc
Summary of the method: as §1

[6] = target: Fuc(a1-2)Gal(b1-4)[Fuc(a1-3)]GlcNAc(b1-3)GalNAc
Summary of the method: as §1

[7] = target: Fuc(a1-2)[GalNAc(a1-3)]Gal(b1-3)GlcNAc(b1-2)Man(a1-3)[Fuc(a1-2)[GalNAc(a1-3)]Gal(b1-3)GlcNAc(b1-2)Man(a1-6)]Man(b1-4)GlcNAc(b1-4)GlcNAc
Summary of the method: as §1

[8] = target: Fuc(a1-2)[GalNAc(a1-3)]Gal(b1-3)GlcNAc(b1-2)Man(a1-3)[Fuc(a1-2)[GalNAc(a1-3)]Gal(b1-3)GlcNAc(b1-2)Man(a1-6)]Man(b1-4)GlcNAc(b1-4)[Fuc(a1-6)]GlcNAc
Summary of the method: as §1

[9] = target: Fuc(a1-2)[GalNAc(a1-3)]Gal(b1-4)GlcNAc(b1-3)Gal(b1-4)GlcNAc
Summary of the method: as §1

[10] = target: Fuc(a1-3)[Gal(b1-4)]GlcNAc(b1-6)GalNAc
Summary of the method: as §1

[11] = target: Gal(a1-4)Gal(b1-3)GlcNAc(b1-2)Man(a1-3)[Gal(a1-4)Gal(b1-3)GlcNAc(b1-2)Man(a1-6)]Man(b1-4)GlcNAc(b1-4)GlcNAc
Summary of the method: as §1

Gal(a1-4)Gal(b1-4)Glc = target: Gal(a1-4)Gal(b1-4)Glc
Summary of the method: as §1

Gal(b1-3)Gal(b1-4)GlcNAc = target: Gal(b1-3)Gal(b1-4)GlcNAc
Summary of the method: as §1

Gal(b1-3)GalNAc = target: Gal(b1-3)GalNAc
Summary of the method: as §1

[12] = target: Gal(b1-3)[Fuc(a1-4)]GlcNAc(b1-2)Man(a1-3)[Gal(b1-3)[Fuc(a1-4)]GlcNAc(b1-2)Man(a1-6)]Man(b1-4)GlcNAc(b1-4)GlcNAc
Summary of the method: as §1

[13] = target: Gal(b1-3)[Fuc(a1-4)]GlcNAc(b1-3)Gal(b1-4)GlcNAc
Summary of the method: as §1

[14] = target: Gal(b1-4)GlcNAc(b1-2)Man(a1-3)[Man(a1-6)]Man(b1-4)GlcNAc(b1-4)GlcNAc
Summary of the method: as §1

Gal3S(b1-4)Glc6S = target: Gal3S(b1-4)Glc6S
Summary of the method: as §1

GalNAc(b1-3)Gal = target: GalNAc(b1-3)Gal
Summary of the method: as §1

[15] = target: GalNAc(b1-4)GlcNAc(b1-2)Man(a1-3)[GalNAc(b1-4)GlcNAc(b1-2)Man(a1-6)]Man(b1-4)GlcNAc(b1-4)GlcNAc
Summary of the method: as §1

[16] = target: GlcNAc(a1-4)Gal(b1-4)GlcNAc(b1-3)Gal(b1-4)GlcNAc
Summary of the method: as §1

[17] = target: GlcNAc(b1-2)[GlcNAc(b1-6)]Man(a1-6)[GlcNAc(b1-2)Man(a1-3)]Man(b1-4)GlcNAc(b1-4)GlcNAc
Summary of the method: as §1

[18] = target: GlcNAc(b1-3)[GlcNAc(b1-6)]GalNAc
Summary of the method: as §1

[19] = target: Kdn(a2-3)Gal(b1-4)[Fuc(a1-3)]GlcNAc
Summary of the method: as §1

Kdn(a2-6)Gal(b1-4)GlcNAc = target: Kdn(a2-6)Gal(b1-4)GlcNAc
Summary of the method: as §1

[20] = target: Man(a1-2)Man(a1-2)Man(a1-3)Man
Summary of the method: as §1

[21] = target: Man(a1-2)Man(a1-2)Man(a1-6)[Man(a1-3)]Man
Summary of the method: as §1

[22] = target: Man(a1-2)Man(a1-3)[Man(a1-2)Man(a1-6)]Man(a1-6)[Man(a1-2)Man(a1-2)Man(a1-3)]Man
Summary of the method: as §1

[23] = target: Neu5Ac(a2-3)Gal(b1-3)GlcNAc(b1-3)GalNAc
Summary of the method: as §1

[24] = target: Neu5Ac(a2-3)Gal(b1-3)[Neu5Ac(a2-6)]GalNAc
Summary of the method: as §1

B1: 3FTT (Staphylococcus aureus), Q5HCZ5 (protein)
chain: MTEKEKMLAEKWYDANFDQYLINERARAKDICFELNHTRPSATNKRKELIDQLFQTTTDNVSISIPFDTDYGWNVKLGKNVYVNTNCYFMDGGQITIGDNVFIGPNCGFYTATHPLNFHHRNEGFEKAGPIHIGSNTWFGGHVAVLPGVTIGEGSVIGAGSVVTKDIPPHSLAVGNPCKVVRKIDNDLPSETLNDETIK
- glycan array binding signal (z-score) [1]: -0.281
- glycan array binding signal (z-score) [2]: 1.06
- glycan array binding signal (z-score) [3]: -0.165
- glycan array binding signal (z-score) [4]: -0.004
- glycan array binding signal (z-score) [5]: 0.815
- glycan array binding signal (z-score) [6]: 1.26
- glycan array binding signal (z-score) [7]: 0.032
- glycan array binding signal (z-score) [8]: 0.227
- glycan array binding signal (z-score) [9]: -0.09
- glycan array binding signal (z-score) [10]: 0.714
- glycan array binding signal (z-score) [11]: -0.237
- glycan array binding signal (z-score) (Gal(a1-4)Gal(b1-4)Glc): -0.171
- glycan array binding signal (z-score) (Gal(b1-3)Gal(b1-4)GlcNAc): 0.256
- glycan array binding signal (z-score) (Gal(b1-3)GalNAc): -0.105
- glycan array binding signal (z-score) [12]: 19.9
- glycan array binding signal (z-score) [13]: -0.017
- glycan array binding signal (z-score) [14]: -0.261
- glycan array binding signal (z-score) (Gal3S(b1-4)Glc6S): 0.798
- glycan array binding signal (z-score) (GalNAc(b1-3)Gal): -0.332
- glycan array binding signal (z-score) [15]: 5.95
- glycan array binding signal (z-score) [16]: 0.607
- glycan array binding signal (z-score) [17]: -0.134
- glycan array binding signal (z-score) [18]: -0.288
- glycan array binding signal (z-score) [19]: 0.16
- glycan array binding signal (z-score) (Kdn(a2-6)Gal(b1-4)GlcNAc): -0.292
- glycan array binding signal (z-score) [20]: -0.082
- glycan array binding signal (z-score) [21]: -0.073
- glycan array binding signal (z-score) [22]: -0.089
- glycan array binding signal (z-score) [23]: -0.066
- glycan array binding signal (z-score) [24]: -0.057
